# Values quoted from earlier work in PubChem BioAssay AID977611.
# Screen size: about 3,900 compounds; about 3,900 (100%) were called active. Cut-off not given; nearly all actives show Kd up to about 4200 µM. So high a share suggests a set chosen from earlier hits. This is one part of the list. Where a SMILES comes first, the peptide text is derived from it. Non-standard residues stand in square brackets, D forms with d. Residues, ends and D or L forms follow the SMILES beside them. Orn(CH(NH2)2) = NC(N)NCCC[C@H](N)C(=O)O
# Assay: PubChem AID 977611
# Conditions: PDB protein-ligand complexes, literature Kd
molecule,measurement,setting,value
O=C(CCN1CCCCC1)N1CCc2[nH]c(=O)c3cc(F)ccc3c2C1,Kd,"protein: Putative ADP-ribosyltransferase Certhrax, PDB entry 4fxq",1.7 µM (active)
C[C@H]1CCC[C@H](C[C@H]2Cc3cc(O)cc(O)c3C(=O)O2)O1,Kd,"protein: Lysine--tRNA ligase, PDB entry 4pg3",0.014 µM (active)
CC[C@H](C)[C@H](NC(=O)[C@H](CO)NC(=O)[C@@H]1CCCN1C(=O)[C@H](C)N)C(=O)N[C@@H](CC(=O)O)C(=O)N[C@@H](CCCNC(N)N)C(=O)N[C@@H](CO)C(=O)N[C@H](C(=O)N[C@@H](CCCCN)C(=O)N1CCC[C@H]1C(=O)N1CCC[C@H]1C(=O)N[C@@H](CC(C)C)C(=O)O)[C@@H](C)O (H-APSID[Orn(CH(NH2)2)]STKPPL-OH),Kd,"protein: Grb2-related adaptor protein 2(C-terminal SH3 domain (SH3C) of Mona/Gads, PDB entry 1oeb",0.118 µM (active)
CC[C@H](C)[C@H](N)C(=O)N[C@@H](CCC(=O)O)C(=O)N[C@@H](CC(C)C)C(=O)N1CCC[C@H]1C(=O)N[C@@H](CCC(=O)O)C(=O)N[C@H](C(=O)N1CCC[C@H]1C(=O)N[C@@H](CO)C(=O)N[C@@H](CCC(=O)O)C(=O)N1CCC[C@H]1C(=O)N[C@@H](CC(C)C)C(=O)N1CCC[C@H]1C(=O)O)C(C)C (H-IELPEVPSEPLP-OH),Kd,"protein: Vacuolar protein sorting-associating protein 4A, PDB entry 2k3w",5.8 µM (active)
CC[C@H](C)[C@H](NC(=O)[C@@H](NC(=O)[C@H](CC(C)C)NC(=O)[C@H](C)NC(=O)[C@@H]1CCCN1C(=O)[C@H](CC(C)C)NC(=O)[C@@H](NC(=O)[C@@H]1CCCN1C(=O)[C@H](CCCCN)NC(=O)[C@H](CCCNC(N)N)NC(=O)[C@H](C)N)C(C)C)[C@@H](C)O)C(=O)N[C@@H](C)C(=O)O (H-A[Orn(CH(NH2)2)]KPVLPALTIA-OH),Kd,"protein: Mitogen-activated protein kinase 1 (R77A, E314A, I255G, C162S mutation), PDB entry 4h3q",8 µM (active)
CC[C@H](C)[C@H](NC(=O)[C@H](CC(C)C)NC(=O)[C@@H]1CCCN1C(=O)[C@@H]1CCCN1C(=O)[C@@H]1CCCN1C(=O)[C@H](CC(N)=O)NC(=O)[C@H](CO)NC(=O)[C@@H](NC(=O)[C@@H](N)[C@@H](C)O)[C@@H](C)CC)C(=O)N[C@@H](CO)C(=O)N[C@@H](CO)C(=O)N[C@@H](C)C(=O)N[C@@H](CCCCN)C(=O)O (H-TISNPPPLISSAK-OH),Kd,"protein: The MYND domain (NHR4) of ETO, PDB entry 2odd",109 µM (active)
H-ELPLVKI-OH,Kd,"protein: Chaperone protein DnaK, PDB entry 4ezz",6.4 µM (active)
CC[C@H](C)[C@H](NC(=O)[C@H](Cc1ccccc1)NC(=O)[C@H](CCCCN)NC(=O)CN)C(=O)N1CCC[C@H]1C(=O)N[C@@H](CO)C(=O)N[C@@H](CCCNC(N)N)C(=O)N1CCC[C@H]1C(=O)N[C@@H](C)C(=O)N1CCC[C@H]1C(=O)N[C@@H](CCCCN)C(=O)N1CCC[C@H]1C(=O)N1CCC[C@H]1C(=O)N[C@@H](CO)C(=O)N[C@@H](CO)C(=O)N[C@@H](C)C(=O)O (H-GKFIPS[Orn(CH(NH2)2)]PAPKPPSSA-OH),Kd,"protein: NAP1-binding protein 2, PDB entry 2lcs",0.2 µM (active)
CC[C@H](C)[C@H](NC(=O)[C@@H](NC(=O)[C@@H](N)CS)[C@@H](C)CC)C(=O)N[C@@H](CO)C(=O)N[C@@H](C)C(=O)N[C@@H](CCSC)C(=O)N1CCC[C@H]1C(=O)N[C@H](C(=O)N[C@@H](CCCCN)C(=O)N[C@@H](CO)C(=O)N[C@@H](CO)C(=O)N[C@@H](CCCNC(N)N)C(=O)N[C@@H](CCCCN)C(=O)N[C@@H](C)C(=O)N[C@@H](CCCCN)C(=O)N[C@@H](CCCCN)C(=O)N1CCC[C@H]1C(=O)N[C@@H](C)C(=O)N[C@@H](CCC(N)=O)C(=O)O)[C@@H](C)O (H-CIISAMPTKSS[Orn(CH(NH2)2)]KAKKPAQ-OH),Kd,"protein: DDEF1 SH3 domain, PDB entry 2rqu",23.6 µM (active)
H-KPAAVVAPI-OH,Kd,"protein: Ubiquitin ligase SIAH1, PDB entry 2a25",24 µM (active)
CC[C@H](C)[C@H](NC(=O)[C@H](CO)NC(=O)[C@@H]1CCCN1C(=O)[C@H](C)N)C(=O)N[C@@H](CC(=O)O)C(=O)N[C@@H](CCCNC(N)N)C(=O)N[C@@H](CO)C(=O)N[C@H](C(=O)N[C@@H](CCCCN)C(=O)N1CCC[C@H]1C(=O)N[C@@H](C)C(=O)O)[C@@H](C)O (HELM PEPTIDE1{A.P.S.I.D.[NC(N)NCCC[C@H](N[*:1])C(=O)[*:2]].S.T.K.P.A}$$$$V2.0),Kd,"protein: mouse Gads T cell adaptor C-terminal SH3 domain, PDB entry 1h3h",0.22 µM (active)
CC(C)(CO[P+](O)(O)O[P+](O)(O)OC[C@H]1O[C@@H](n2cnc3c(N)ncnc32)[C@H](O)[C@@H]1O[P+](O)(O)O)[C@@H](O)C(=O)NCCC(=O)NCCSC(=O)CC[C@@H]1C(=O)CC[C@]2(C)C(=O)CC[C@@H]12,Kd,"protein: HTH-type transcriptional repressor KstR2, PDB entry 4w97",0.08 µM (active)
CC(C)(CO[P+](O)(O)O[P+](O)(O)OC[C@H]1O[C@@H](n2cnc3c(N)ncnc32)[C@H](O)[C@@H]1O[P+](O)(O)O)[C@@H](O)C(=O)NCCC(=O)NCCSC(=O)c1ccc2ccccc2c1O,Kd,"protein: 1,4-Dihydroxy-2-naphthoyl-CoA synthase MenB, PDB entry 4qij",2.9 µM (active)
H-LKTKLL-OH,Kd,"protein: coatomer alpha subunit, PDB entry 4j8b",16.1 µM (active)
H-KTKLL-OH,Kd,"protein: Coatomer subunit beta', PDB entry 4j78",22.5 µM (active)
O=C(Nc1ccc2[nH]nc(-c3ccncc3)c2c1)[C@@H]1CCN(CC(=O)N2CCN(c3ccc(-c4ncccn4)cc3)CC2)C1,Kd,"protein: Mitogen-activated protein kinase 1 ERK2, PDB entry 4qta",0.2 µM (active)
CC(=O)c1ccc(N2CCN(C(=O)CN3CC[C@@H](C(=O)Nc4ccc(O)c(Cl)c4)C3)CC2)cc1,Kd,"protein: Mitogen-activated protein kinase 1 ERK2, PDB entry 4qyy",0.05 µM (active)
C/C(=N\Nc1nc2ccccc2s1)c1ccc(-c2cccc(S(=O)(=O)NC(=O)CCCCCc3ccccc3)c2)o1,Kd,"protein: BCL-2-LIKE PROTEIN 1, PDB entry 3zk6",0.46 µM (active)
CNCc1ccc(C(F)(F)F)cc1,Kd,"protein: Dihydropteroate synthase BaDHPS, PDB entry 4nl1",130 µM (active)
Nc1ncnc2c1ncn2[C@@H]1O[C@@H]2CO[P+](O)(O)O[C@H]3[C@@H](O)[C@H](n4cnc5c(N)ncnc54)O[C@@H]3CO[P+](O)(O)O[C@H]2[C@H]1O,Kd,PDB entry 4qsh,8 µM (active)
same,Kd,"protein: PstA, PDB entry 4wk1",1.3 µM (active)
same,Kd,"protein: Staphylococcus aureus PII-like signal transduction protein PstA, PDB entry 4d3h",0.37 µM (active)
Nc1ncnc2c1ccn2[C@@H]1O[C@@H]2CO[P+](O)(O)O[C@H]2[C@H]1O,Kd,"protein: Potassium/sodium hyperpolarization-activated cyclic nucleotide-gated channel 4 hHCN4, PDB entry 4nvp",0.027 µM (active)
CC(=O)C(O)(O)[C@@H](O)CO[P+](O)(O)O,Kd,"protein: Transcriptional regulator LsrR, PDB entry 4l4z",2.1 µM (active)
CC(C)CC(=O)C(O)(O)[C@@H](O)CO[P+](O)(O)O,Kd,"protein: Transcriptional regulator LsrR, PDB entry 4l50",0.88 µM (active)
CC(CO)CCC[P+](O)(O)O[P+](O)(O)O (stereo unspecified),Kd,"protein: Intracellular B30.2 Domain of BTN3A1, PDB entry 4n7u",0.51 µM (active)
Nc1nc2c([nH]c[n+]2[C@@H]2O[C@@H]3CO[P+](O)(O)O[C@H]3[C@H]2O)c(=O)[nH]1,Kd,"protein: Cyclic nucleotide-gated potassium channel mll3241, PDB entry 4muv",1.73 µM (active)
Nc1nc2c([nH]c[n+]2[C@@H]2O[C@H](CO[P+](O)(O)O[P+](O)(O)O[P+](O)(O)O)[C@@H](O)[C@H]2O)c(=O)[nH]1,Kd,"protein: GTPase domain of Septin 10 from Schistosoma mansoni, PDB entry 4kva",115 µM (active)
same,Kd,"protein: eukaryotic translation initiation factor eIF5B (517-858) from Chaetomium thermophilum, PDB entry 4ncn",2.12 µM (active)
Nc1nc2c([nH]c[n+]2[C@@H]2O[C@H](CO[P+](O)(O)O[P+](O)(O)C[P+](O)(O)O)[C@@H](O)[C@H]2O)c(=O)[nH]1,Kd,"protein: Interferon-induced GTP-binding protein Mx1 stalkless-MxA, PDB entry 4p4s",11.5 µM (active)
Nc1nc2c([nH]c[n+]2[C@@H]2O[C@H](CO[P+](O)(O)O[P+](O)(O)O)[C@@H](O)[C@H]2O)c(=O)[nH]1,Kd,"protein: Ferrous iron uptake transporter protein B FeoB(A143S mutant), PDB entry 4non",5.71 µM (active)
same,Kd,"protein: GTPase domain of Septin 10 from Schistosoma mansoni, PDB entry 4kv9",146 µM (active)
same,Kd,"protein: Interferon-induced GTP-binding protein Mx1 stalkless-MxA, PDB entry 4p4t",41 µM (active)
same,Kd,"protein: Mitochondrial dynamic protein MID51, PDB entry 4nxv",3.8 µM (active)
